This is one part of the list. No count for the full screen is at hand.

The values that follow come from the supplement of paper PMC3545927.

The target of this assay is furin, P09958. Put plainly: furin cleavage Z-score vs untreated control; higher = more cleavage, active = 3.5 or more, inactive = 1 or less, 8 variable residues between constant flanks. The method in brief: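 The cleavage Z-score is the log read count relative to furin-free reactions, lowess-adjusted and scaled by median absolute deviation. Counts came from sequencing DNA released from bead-bound 8-mer peptide–cDNA fusions after digestion with purified furin for 7.5, 15 or 30 min.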
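Further: purified furin at 1:10 enzyme:substrate in 50 mM HEPES pH 7.5.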

Chain of furin, P09958 (P09958 whole entry, the tested form may be a part): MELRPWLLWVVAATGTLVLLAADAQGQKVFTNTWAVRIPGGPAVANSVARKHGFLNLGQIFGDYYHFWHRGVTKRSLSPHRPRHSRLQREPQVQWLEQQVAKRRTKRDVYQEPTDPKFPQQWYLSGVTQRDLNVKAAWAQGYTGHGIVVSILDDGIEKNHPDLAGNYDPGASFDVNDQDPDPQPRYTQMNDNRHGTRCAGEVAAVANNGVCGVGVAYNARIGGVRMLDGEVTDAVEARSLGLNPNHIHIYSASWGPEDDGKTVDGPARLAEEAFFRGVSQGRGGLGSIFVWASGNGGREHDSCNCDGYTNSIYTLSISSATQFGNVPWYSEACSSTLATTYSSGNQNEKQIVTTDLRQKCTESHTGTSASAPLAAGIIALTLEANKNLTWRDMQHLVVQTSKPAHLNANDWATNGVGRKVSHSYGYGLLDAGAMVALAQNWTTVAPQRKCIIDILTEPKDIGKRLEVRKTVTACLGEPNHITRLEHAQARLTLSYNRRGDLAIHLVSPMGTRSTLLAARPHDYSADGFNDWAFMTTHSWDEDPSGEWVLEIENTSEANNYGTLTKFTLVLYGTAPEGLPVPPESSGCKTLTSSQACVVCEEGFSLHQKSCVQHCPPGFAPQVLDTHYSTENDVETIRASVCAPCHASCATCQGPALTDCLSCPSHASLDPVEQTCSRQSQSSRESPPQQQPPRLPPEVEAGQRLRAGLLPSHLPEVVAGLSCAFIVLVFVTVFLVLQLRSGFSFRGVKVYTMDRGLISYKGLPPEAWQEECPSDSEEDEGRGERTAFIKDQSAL

Consider CAHPRRSRRSAGNASASA [FS-932], for which the “furin cleavage Z-score” value is, setting by setting: (7.5 min) 8.18 (active); (15 min) 9.38 (active); (30 min) 7.97 (active).

In the case of CAASRVSRRSAGNASASA [FS-979], the “furin cleavage Z-score” value runs as follows: (7.5 min) 5.49 (active); (15 min) 7.22 (active); (30 min) 5.62 (active).

For the sequence CAKVLRSRRSAGNASASA [FS-1353], the “furin cleavage Z-score” value was 3.74 (active) (7.5 min), 4.72 (active) (15 min) and 3.35 (30 min).

On to CASPRDARRSAGNASASA [FS-1614], for which the “furin cleavage Z-score” value is -1.33 (inactive) (7.5 min), -1.24 (inactive) (15 min) and -1.6 (inactive) (30 min).

CAHSRRSRRSAGNASASA [DV5]: the “furin cleavage Z-score” value (7.5 min) is 12.2 (active), the “furin cleavage Z-score” value (15 min) is 12.3 (active) and the “furin cleavage Z-score” value (30 min) was 9.14 (active).

In the case of CAIALRLRRSAGNASASA [FS-32], the “furin cleavage Z-score” value (7.5 min) was 1.01, the “furin cleavage Z-score” value (15 min) is 0.68 (inactive) and the “furin cleavage Z-score” value (30 min) was 0.673 (inactive).

Consider CAYPYRLWHYAGNASASA [HC466], for which the “furin cleavage Z-score” value runs as follows: (7.5 min) -1.33 (inactive); (15 min) -2.06 (inactive); (30 min) 0.263 (inactive).

For the sequence CASTPCSTHLAGNASASA [HC2538], the “furin cleavage Z-score” value (7.5 min) is -0.715 (inactive), the “furin cleavage Z-score” value (15 min) is 0.257 (inactive) and the “furin cleavage Z-score” value (30 min) was -0.443 (inactive).

As to CAYCWHYPPKAGNASASA [HC403], the “furin cleavage Z-score” value was 1.04 (7.5 min), 0.468 (inactive) (15 min) and 2.44 (30 min).

On to CAHSRTIKRSAGNASASA [FS-1632], for which the “furin cleavage Z-score” value by setting is: (7.5 min) 5.07 (active); (15 min) 6.15 (active); (30 min) 6.19 (active).

As for CATTPCSYSWAGNASASA [HC1889], the “furin cleavage Z-score” value reads like this: (7.5 min) -2.07 (inactive); (15 min) 0.349 (inactive); (30 min) 1.53.

Take CAGFHRRARAAGNASASA [FS-239]: the “furin cleavage Z-score” value is, setting by setting: (7.5 min) 4.46 (active); (15 min) 3.84 (active); (30 min) 4.12 (active).

Take CAGPRLGVRAAGNASASA [HC181]: the “furin cleavage Z-score” value is -1.03 (inactive) (7.5 min), 0.21 (inactive) (15 min) and -0.871 (inactive) (30 min).

Consider CAGNEGCGWAAGNASASA [HC204], for which the “furin cleavage Z-score” value is, setting by setting: (7.5 min) -0.525 (inactive); (15 min) -0.206 (inactive); (30 min) -0.116 (inactive).

Consider CAGNRRRARAAGNASASA [FS-126], for which the “furin cleavage Z-score” value (7.5 min) is 9.62 (active), the “furin cleavage Z-score” value (15 min) is 8.76 (active) and the “furin cleavage Z-score” value (30 min) was 7.27 (active).

As for CAQDVLKEVKAGNASASA [HC1403], the “furin cleavage Z-score” value was -1.57 (inactive) (7.5 min), -2.35 (inactive) (15 min) and -1.62 (inactive) (30 min).

In the case of CAITAEAAGRAGNASASA [HC1251], the “furin cleavage Z-score” value is, setting by setting: (7.5 min) 0.707 (inactive); (15 min) -1.39 (inactive); (30 min) -1.45 (inactive).

Take CARQRREMVAAGNASASA [FS-2589]: the “furin cleavage Z-score” value runs as follows: (7.5 min) 4.84 (active); (15 min) 5.77 (active); (30 min) 5.19 (active).

On to CARQRRGTGAAGNASASA [FS-2762], for which the “furin cleavage Z-score” value reads like this: (7.5 min) 3.78 (active); (15 min) 4.54 (active); (30 min) 4.93 (active).

For the sequence CARDRRGCFAAGNASASA [FS-2253], the “furin cleavage Z-score” value (7.5 min) is -0.438 (inactive), the “furin cleavage Z-score” value (15 min) is -0.0621 (inactive) and the “furin cleavage Z-score” value (30 min) was 0.916 (inactive).

With CARQRRLLAAAGNASASA [FS-3042], the “furin cleavage Z-score” value (7.5 min) is -1.14 (inactive), the “furin cleavage Z-score” value (15 min) was -0.921 (inactive) and the “furin cleavage Z-score” value (30 min) was 0.324 (inactive).

For CARQRRPTGPAGNASASA [FS-2511], the “furin cleavage Z-score” value was -1.58 (inactive) (7.5 min), -0.922 (inactive) (15 min) and 0.378 (inactive) (30 min).

As for CARQRRGFHHAGNASASA [FS-2365], the “furin cleavage Z-score” value runs as follows: (7.5 min) 0.595 (inactive); (15 min) 4.95 (active); (30 min) 6.76 (active).

For CARQRRGCFRAGNASASA [FS-2446], the “furin cleavage Z-score” value is, setting by setting: (7.5 min) 1.29; (15 min) 2.53; (30 min) 4.76 (active).
